# Reference: PubChem BioAssay
# Results filed as inconclusive are left out. The source made the active and inactive calls. Unless noted, the limit is not given here; nearly all actives have AC50 up to about 26 µM.
# Experiments:
# [1] = growth inhibition of DIPG glioma cells, dose response, cell-based, SU-DIPG-XVII, MIPE5.0, CellTiter-Glo, qHTS (AID 1347060); conditions: SU-DIPG-XVII viability, CellTiter-Glo ATP luminescence;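 as to AC50: cells exposed to compound for 48 hours before viability readout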
# [2] = JHH-DIPG-1 glioma cell viability, MIPE5.0 library, CellTiter-Glo luminescence, qHTS (AID 1347067); conditions: JHH-DIPG-1 glioma viability, CellTiter-Glo ATP luminescence;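 also: cells exposed to compound for 48 hours before readout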
# [3] = SU-DIPG-XXV glioma cell viability, MIPE5.0 library, qHTS (AID 1347068; cut-off not given, nearly all actives have IC50 up to about 30 µM)
# [4] = sensitizers of A549 cells to miR-34 induction, primary screen, imaging, A549 dox-inducible miR-34, nuclei and caspase counts (AID 1347080;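 active = compounds whose cell count with miR-34 switched on is under 0.7 times the count with it off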); conditions: A549 miR-34 inducible, Hoechst nuclei count, 48 h
# [5] = survival rescue of mitochondrial mutant cells in low glucose, primary screen, MELAS cybrids, Rieske KO mouse fibroblasts, CellTiter-Glo (AID 1508586;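 active = mean z-score across replicates of 1.96 or higher in either the MELAS or the Rieske mutant cell line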;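 also: z relative to plate mean and SD of compound and empty wells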)
smiles,measurement,setting,value
C=C1CCC[C@]2(C)C=C3OC(=O)C(C)=C3C[C@@H]12,outcome,[1],inactive
same,outcome,[2],inactive
same,outcome,[3],inactive
CNc1ncc2cc(-c3cc(NC(=O)NCCC(C)(C)C)c(F)cc3C)c(C)nc2n1,outcome,[1],inactive
same,outcome,[3],inactive
NC(=O)c1cc(F)cc2c1C(=O)N(C1CCN(C3CCC(F)(F)CC3)CC1)C2,outcome,[1],inactive
same,outcome,[2],inactive
same,outcome,[3],inactive
CN1C[C@@H]2c3ccccc3Oc3ccc(Cl)cc3[C@H]2C1,outcome,[1],inactive
same,outcome,[2],inactive
same,outcome,[3],inactive
same,fold change,"[4]; stronger effect = lower value, cell number ratio, induced over uninduced",0.885 (inactive)
same,fold change,[4]; measured here: relative caspase fold change +Dox/-Dox,1.23
same,cell count,"[4]; measured here: total cells with miR-34 induction, stronger effect = lower value",6350
same,cell count,[4]; measured here: total cells without miR-34 induction,7170
same,z-score,"[5]; MELAS cybrid survival, CellTiter-Glo 48 h, stronger effect = higher value",-0.348 (inactive)
same,z-score,"[5]; Rieske KO mouse fibroblast survival, CellTiter-Glo 72 h",0.514
CC[C@H](Nc1ncnc2nc[nH]c12)c1oc2ccccc2c(=O)c1-c1cccc(F)c1,outcome,[1],inactive
same,outcome,[3],inactive
CC(C)NCCCn1c(Sc2cc(Cl)cc(Cl)c2)nc2c(N)ncnc21,outcome,[1],inactive
same,outcome,[2],inactive
same,outcome,[3],inactive
CN1C(=O)N(c2cc(Cl)cc(Cl)c2)C(=O)[C@]12CN(Cc1cc(C(=O)O)cs1)C[C@H]2c1ccc(C#N)cc1,outcome,[1],inactive
same,outcome,[3],inactive
COc1cc2c3c(n(CCCN4CCOCC4)c(=O)c2cc1OC)-c1cc2c(cc1C3=O)OCO2,AC50,[1],0.0417 µM (active)
same,AC50,[2],8.33 µM (active)
same,outcome,[3],inactive
NC(=O)C1=C(O)[C@@]2(O)C(=O)C3=C(O)c4c(O)cccc4C[C@H]3C[C@H]2CC1=O,AC50,[1],18.6 µM (active)
same,AC50,[2],14.8 µM (active)
same,outcome,[3],inactive
N#Cc1cccnc1N1CCN(C(=O)c2cccc(Cc3n[nH]c(=O)c4ccccc34)c2)CC1,AC50,[1],0.059 µM (active)
same,outcome,[3],inactive
O=C(CCNC(=O)c1ccc(OC(F)(F)F)cc1)N[C@@H]1CCCc2ccccc21,AC50,[1],20.9 µM (active)
same,AC50,[2],8.33 µM (active)
same,outcome,[3],inactive
CN(C)CCN1C(=O)c2cccc3cc(NC(N)=O)cc(c23)C1=O,AC50,[1],18.6 µM (active)
same,outcome,[3],inactive
O=C(/C=C/c1ccc(Cl)cc1)N1CCC2(CC1)CN(Cc1ccc(Cl)c(Cl)c1)C(=O)O2,AC50,[1],18.6 µM (active)
same,outcome,[3],inactive
COC(=O)C1=C(C)NC(c2ncc(F)cc2F)=N[C@@H]1c1ccc(F)cc1Cl,outcome,[1],inactive
same,outcome,[3],inactive
COc1ccc(Cl)c(Nc2ncnc3cc(OCC4CCN(C)CC4)c(OC)cc23)c1,AC50,[1],3.72 µM (active)
same,AC50,[2],20.9 µM (active)
same,outcome,[3],inactive
